According to PubChem BioAssay (NCI):
This is part of a sample that, as a whole, favours compounds with a hit. Of some 83,000 tested, about 20% had one in any assay.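 Negative percent growth values reflect cell death: -40 means 40% of the cells present at the start died, and -100 means all died.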 Values without a mark were called inactive. Active and inactive are the calls of the source. How the source made its calls: active means growth percent below 10; inactive means the rest.

Tested on: M14 melanoma
Test: NCI-60 one-dose screen, 48 h (100 = growth as untreated, 0 = no growth, -100 = all killed)
Conditions: 10 µM unless noted

With `C#C[C@]1(O)CC[C@H]2[C@@H]3CC=C4c5sc(Nc6cc(C)cc(C)c6)nc5CC[C@]4(C)[C@H]3CC[C@@]21C` as the molecule, how does the growth read?
The growth was -60.2% (active).

Which growth does the source give for `CCCC[n+]1ccc(SCC(=O)n2ccc3ccccc32)c2ccccc21` here?
Its growth is 98.8%.

For `CC(C)(C)c1cc(NC(=O)Nc2ccc(-c3cn4c5c(sc4n3)CCc3cn(CCCN4CCCCC4)cc3-5)cc2)no1`, which growth is on record?
Its growth is -93.6% (active).

Which growth does the source give for `CCCCCCNC(=O)Oc1ccc(/C(=C(/C)c2ccc(OC)cc2)c2ccc(OCCN3CCCCCC3)cc2)cc1` here?
Its growth is -63.5% (active).

For `Cn1cc(-c2cc3ncnc(Nc4ccc(CC(=O)Nc5nc(C(C)(C)C)cs5)cc4)c3s2)cn1`, which growth is on record?
The growth was 41.5%.

How did the growth turn out when `O=C(CCCCCC/C=C\c1csc(Br)n1)NO` was run?
The growth was 93.9%.

How did the growth turn out when `COc1ccc(C(=O)c2c(N)c(C#N)cn2-c2ccc(Cl)cc2Cl)cc1` was run?
The growth was 91.2%.

For `Cc1ccc2c(n1)C(=O)C(Cl)=C(Nc1cccc(C(F)(F)F)c1)C2=O`, which growth is on record?
The growth was 80.4%.

`O=C1[C@H]2Cc3c([nH]c4ccccc34)[C@H](c3ccc(Cl)cc3)N2C(=O)CN1C1CCN(CC2CCCCC2)CC1` was tested. Which growth did it give?
The growth was -56% (active).

Which growth does the source give for `COc1ccc(/C=N/NC(=O)c2c(N)nn(C)c2Nc2ccccc2)cc1` here?
Its growth is 13%.

`Fc1ccc2nc(-c3cnn4cccnc34)sc2c1` was tested. Which growth did it give?
Its growth is 101%.

For `O=C(/C=C/c1cccc(F)c1)c1cccc(OCCCCOc2cccc(C(=O)/C=C/c3cccc(F)c3)c2)c1`, which growth is on record?
Its growth is 103%.

`O=C(COc1ccc(/C=C2\C(=O)Nc3ccc(Cl)cc32)cc1)Nc1ccc(Cl)cc1` was tested. Which growth did it give?
The growth was 7.47% (active).

Which growth does the source give for `O=C(Nc1cccc(Cl)c1)Nc1nc2cc([N+](=O)[O-])ccc2o1` here?
Its growth is 39.5%.

With `COc1ccc(NC(=O)CCCCCCNC(=O)C(O)(O)C(F)(F)F)cc1` as the molecule, how does the growth read?
The growth was 49.6%.

How did the growth turn out when `CC(=O)N(O)CCCCCNC(=O)CCC(=O)N(O)CCCCCNC(=O)CCC(=O)N(O)CCCCCN(CCCCCCCCCC[P+](c1ccccc1)(c1ccccc1)c1ccccc1)CCCCCCCCCC[P+](c1ccccc1)(c1ccccc1)c1ccccc1` was run?
The growth was 11%.

Which growth does the source give for `Cc1cc(Br)ccc1-n1cc(C#N)c(N)c1C(=O)c1ccc(Br)cc1` here?
The growth was 89.4%.

`CN(C)S(=O)(=O)c1ccc(-c2nc(C(Cl)Cl)nc3cc(-c4ccccc4)nn23)cc1` was tested. Which growth did it give?
The growth was 74%.

`CN1CCN(c2ccc(Nc3nc(NCCNC(=O)c4ccc(F)cc4)c4sccc4n3)cc2)CC1` was tested. Which growth did it give?
The growth was -10.1% (active).

Which growth does the source give for `O=[N+]([O-])c1ccc(NC(=S)NNC(=S)Nc2ccc(Br)cc2)cc1` here?
The growth was 87.9%.

With `C/C(=N\NC(=O)/C=C/CC(=O)O)c1nnn(-c2ccc([N+](=O)[O-])cc2)c1C` as the molecule, how does the growth read?
The growth was 103%.

For `CN1CCN(c2ccc(Nc3nc(NCCCNS(=O)(=O)c4ccc(F)cc4)c4sccc4n3)cc2)CC1`, which growth is on record?
Its growth is -21.3% (active).

With `N#CC1=C2NCCCNc3oc(nc3C#N)Cc3ccccc3CC(=N1)O2` as the molecule, how does the growth read?
The growth was 86.4%.

`COc1ccccc1/C=C1\Oc2ccc(O)c(O)c2C1=O` was tested. Which growth did it give?
Its growth is 95.4%.

How did the growth turn out when `COc1ccc(NC2=C(Br)C(=O)C(C)=C(C)C2=O)cc1OC` was run?
Its growth is 104%.

With `O=C(Nc1ccc(N=Cc2c(O)[nH]c3ccccc23)cc1)Nc1ccc(S(=O)(=O)Nc2ncccn2)cc1` as the molecule, how does the growth read?
The growth was 104%.

How did the growth turn out when `NC(=O)c1c(NC(=O)c2ccc(C(F)(F)F)cc2)sc2c1CCC(=O)C2` was run?
Its growth is -22% (active).

`O=C(/C=C/c1cccc(Br)c1)c1cccc(OCCCCOc2cccc(C(=O)/C=C/c3cccc(Br)c3)c2)c1` was tested. Which growth did it give?
Its growth is 93.9%.

With `O=C(CCCCCCNC(=O)c1csc(Br)n1)NO` as the molecule, how does the growth read?
The growth was 29.4%.

`CC1CC(=O)C2=C(C1)Nc1ccc(Br)cc1CC2c1c[nH]c2ccc(Br)cc12` (stereo not given) was tested. Which growth did it give?
The growth was 29%.

`C#CCN(C)CCCOc1ccc(NCc2ccc(C(=O)NO)cc2)cc1Cl` was tested. Which growth did it give?
The growth was 29%.

`CC(=O)Nc1nc(C)c(-c2csc(Nc3ccccc3)n2)s1` was tested. Which growth did it give?
Its growth is 35.3%.

`Cc1csc(/N=C(N)/N=C(\N)c2cccc(C#N)c2)n1` was tested. Which growth did it give?
Its growth is 45.2%.

How did the growth turn out when `Clc1cccc(/C=N/Nc2nc(N/N=C/c3cccc(Cl)c3)nc(N3CCCCC3)n2)c1` was run?
Its growth is 95.3%.

Which growth does the source give for `O=C1[C@H]2Cc3c([nH]c4ccccc34)[C@H](c3ccc(Br)cc3)N2C(=O)CN1C1CCN(CC2CCCCC2)CC1` here?
The growth was -17.4% (active).

Which growth does the source give for `Cc1[nH]c(C(=O)Nc2ccc(C(=O)NCC3CCNCC3)cc2OC(C)C)c(Cl)c1Cl` here?
The growth was 62.4%.

With `CCN(CC)S(=O)(=O)c1ccc(-c2nc(C(Cl)Cl)nc3cc(-c4ccc(F)cc4)nn23)cc1` as the molecule, how does the growth read?
The growth was 47.1%.

For `C/C(=N/N)c1nnn(-c2ccc(Br)cc2)c1C`, which growth is on record?
The growth was 105%.

With `CC1=C(C)C(=O)C(Nc2cccc(C)c2)=C(Br)C1=O` as the molecule, how does the growth read?
Its growth is 104%.

`Cc1ccc(C(=O)Nc2ccc(CNCCN3CCNCC3)c(C(F)(F)F)c2)cc1C#Cc1cnc2cccnn12` was tested. Which growth did it give?
Its growth is -64.6% (active).
